Measured values as given in PMC4336329 (PLoS ONE, 2015).
The whole screen tested about 310,000 compounds, of which about 14,000 (4.5%) showed an effect of 50% or more. The effect is printed as a negative number. This excerpt belongs to a sample that is enriched for strong results.

biological target: human ether-à-go-go-related gene (hERG) potassium channel (human, UniProt Q12809); test: primary screen, population patch clamp on CHO cells stably expressing hERG; higher = less effect of the substance
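Further: peak tail current of the secondary pulse compared with the same well before compound.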

Sequence of human ether-à-go-go-related gene (hERG) potassium channel (Q12809 whole entry, looked up): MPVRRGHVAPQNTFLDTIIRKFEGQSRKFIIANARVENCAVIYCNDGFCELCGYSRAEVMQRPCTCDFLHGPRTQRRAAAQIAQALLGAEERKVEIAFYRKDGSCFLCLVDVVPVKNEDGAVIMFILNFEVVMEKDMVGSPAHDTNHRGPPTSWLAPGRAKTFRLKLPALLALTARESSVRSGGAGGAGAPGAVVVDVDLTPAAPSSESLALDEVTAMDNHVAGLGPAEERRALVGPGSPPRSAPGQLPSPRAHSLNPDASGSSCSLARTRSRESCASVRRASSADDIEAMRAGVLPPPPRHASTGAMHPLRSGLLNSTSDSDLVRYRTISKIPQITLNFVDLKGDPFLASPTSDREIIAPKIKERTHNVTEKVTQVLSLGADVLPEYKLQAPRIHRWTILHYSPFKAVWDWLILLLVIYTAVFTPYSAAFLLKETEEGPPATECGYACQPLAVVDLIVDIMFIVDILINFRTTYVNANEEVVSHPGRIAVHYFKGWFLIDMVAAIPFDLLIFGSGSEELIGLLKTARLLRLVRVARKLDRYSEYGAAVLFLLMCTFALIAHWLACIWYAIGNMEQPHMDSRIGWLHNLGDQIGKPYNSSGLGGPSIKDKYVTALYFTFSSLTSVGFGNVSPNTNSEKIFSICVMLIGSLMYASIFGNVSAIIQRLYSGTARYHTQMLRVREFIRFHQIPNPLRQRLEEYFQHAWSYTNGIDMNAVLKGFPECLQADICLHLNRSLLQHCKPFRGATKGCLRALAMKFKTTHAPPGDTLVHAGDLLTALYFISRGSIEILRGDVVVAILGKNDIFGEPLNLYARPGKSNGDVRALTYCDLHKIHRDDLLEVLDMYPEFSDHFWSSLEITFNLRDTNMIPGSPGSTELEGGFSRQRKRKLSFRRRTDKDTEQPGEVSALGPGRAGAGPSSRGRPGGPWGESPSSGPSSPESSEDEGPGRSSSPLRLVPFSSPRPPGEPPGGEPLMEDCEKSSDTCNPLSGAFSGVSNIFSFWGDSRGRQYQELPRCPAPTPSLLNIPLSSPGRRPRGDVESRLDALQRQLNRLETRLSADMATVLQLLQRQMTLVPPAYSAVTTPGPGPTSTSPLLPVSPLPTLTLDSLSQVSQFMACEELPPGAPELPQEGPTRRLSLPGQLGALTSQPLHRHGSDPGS

In order of rising “hERG current change (%, negative = inhibition) at 10uM” value:
1. O=C(NCCOc1ccccc1)C1CCC(=O)N(CCc2ccc(Cl)cc2)C1 (centres unmarked)  -88.2%
2. CN(CCNC(=O)C1CCC(=O)N(Cc2ccc(Cl)cc2)C1)CCc1ccccc1 (centres unmarked)  -72.6%
3. COc1ccccc1CN1CC(C(=O)NCCN(C)CCc2ccccc2)CCC1=O (centres unmarked)  -65.7%
4. COc1ccccc1CN1CC(C(=O)N2CCCCO2)CCC1=O (centres unmarked)  -65.7%
5. O=C(NCCc1ccc(Cl)cc1)C1CC(=O)N(CCc2ccccc2)C1 (centres unmarked)  -62%
6. O=C(NCCCc1ccccc1)C1CCC(=O)N(Cc2ccc(Cl)cc2)C1 (centres unmarked)  -61.3%
7. O=C(NCCc1ccccc1Cl)C1CCC(=O)N(Cc2ccc(Cl)cc2)C1 (centres unmarked)  -56.8%
8. CN(CCNC(=O)C1CCC(=O)N(Cc2cccc(F)c2)C1)CCc1ccccc1 (centres unmarked)  -46.3%
9. O=C(NCc1ccccc1F)C1CCC(=O)N(Cc2ccc(Cl)cc2)C1 (centres unmarked)  -42.1%
10. COc1ccccc1CN1CC(C(=O)NCCCc2ccc(F)cc2)CCC1=O (centres unmarked)  -41%
11. Cc1ccccc1CCNC(=O)C1CCC(=O)N(Cc2ccc(Cl)cc2)C1 (centres unmarked)  -33.4%
12. O=C(NCCc1ccccc1F)C1CCC(=O)N(Cc2ccc(Cl)cc2)C1 (centres unmarked)  -32.5%
13. O=C(NCCOc1ccccc1)C1CCC(=O)N(Cc2ccc(Cl)cc2)C1 (centres unmarked)  -31.2%
14. Cc1ccc(CNC(=O)C2CCC(=O)N(CCc3ccccc3)C2)s1 (centres unmarked)  -25.7%
15. O=C(NC1(c2ccccc2)CC1)C1CCC(=O)N(Cc2ccc(Cl)cc2)C1 (centres unmarked)  -24.1%
16. CSc1ccc(NC(=O)CC(C)=O)cc1  -21.3%
17. O=C(NCCc1ccccc1)C1CCC(=O)N(Cc2ccc(Cl)cc2)C1 (centres unmarked)  -20.5%
18. COc1ccccc1CN1CC(C(=O)N2CCOCC2)CCC1=O (centres unmarked)  -14.6%
19. COc1ccccc1CCNC(=O)C1CCC(=O)N(Cc2ccccc2OC)C1 (centres unmarked)  -13.2%
20. O=C(NCCOc1ccccc1)C1CCC(=O)N(CCc2ccccn2)C1 (centres unmarked)  -11.9%
21. CCOC(=O)CN1C(=O)N[C@@H](c2cccs2)C(C(=O)OC)=C1C  -11%
22. O=C(CCNC(=O)N1CCn2c1nc1ccccc12)NCc1ccc(F)cc1  -6.29%
23. CCOc1ccc(C)cc1S(=O)(=O)Nc1ccc(Cl)cn1  -3.98%
24. Cc1ccc(CCN2CC(C(=O)NCCc3ccccc3)CC2=O)cc1 (centres unmarked)  -3.16%
25. Cn1c(=O)cc(OCC(=O)N2CCCc3ccccc32)c2ccccc21  -3.03%
26. O=S(=O)(NC1CCCCC1)c1ccc(N2CCOCC2)nc1  -2.81%
27. Cc1ccccc1NC1=NCC(C)S1 (centres unmarked)  -2.32%
28. CCCc1nn2c(=O)cc(CSCC(=O)Nc3ccc(F)cc3)nc2s1  -1.51%
29. COc1ccc(Br)cc1/C=C(\C(=O)O)c1ccc(S(=O)(=O)N2CCCCC2)s1  0.483%
30. COc1ccc(C(C(=O)NC2CCCC2)N(C(=O)c2snc(-c3ccc(F)cc3)c2N)c2ccc(F)cc2)cc1 (centres unmarked)  1.29%
31. Cc1ccc(CNC(=O)C2CCC(=O)N(CCc3ccccn3)C2)s1 (centres unmarked)  2.53%
32. CN(Cc1nc2ccccc2n1C)S(=O)(=O)c1ccc(Cl)cc1  3.21%
33. COc1ccccc1CN1CC(C(=O)N2CCCCCCC2)CCC1=O (centres unmarked)  3.22%
34. CCC(=O)c1c[nH]c(C(=O)NCCc2ccccn2)c1  3.31%
35. O=C(NCCc1ccccc1)C1CC(=O)N(CCc2ccccc2)C1 (centres unmarked)  6.57%
36. Cc1c(NC(=O)c2cc3c(=O)n4ccccc4nc3s2)c(=O)n(-c2ccccc2)n1C  8.11%
37. CCOC(=O)C1(Cc2ccccc2C)CCCN(C(=O)CN2CCCCC2=O)C1 (centres unmarked)  14.8%
38. COc1ccc(C(CC(=O)O)NC(=O)COc2ccc(C)cc2)cc1OC (centres unmarked)  15.2%
39. Cc1nn(-c2ccc(F)cc2)c(Cl)c1/C=C/C(=O)OCC(=O)Nc1ccc(F)cc1F  15.5%
40. CCOC(=O)c1c(NC(=O)c2cccs2)sc2c1CCCC2  15.6%
41. N#Cc1ccccc1NC(=O)c1ccccc1OCC(=O)Nc1ccc2c(c1)oc1ccccc12  16.2%
